Measured values taken from the supplement of paper PMC6555819.

How the values were obtained:
Assay in all cases: PBM binding z-score (relative to random genomic background probes); higher = stronger binding; sequences stand for … in GC…GCGATTGACAGCGTAGAATGAAGG
[1] = test system: RARb homodimer (NR concentration 270 nM)
Summary of the method: (§1)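 Custom Agilent 4×180K protein-binding microarrays carried double-stranded probes, each with a 34-nt variable region. These regions held direct-repeat seeds, single-nucleotide variants, half-site ablations and random human genomic background sequences. Ligand-free nuclear receptor dimers were incubated on the arrays for 1 h, antibodies against each partner (one per run) detected binding, and scanned fluorescence was regression-normalized. Binding z-scores take the random background probes as reference.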

[2] = test system: RARg:RXRa (NR concentration 270 nM, RXRa partner concentration 90 nM)
Summary of the method: as §1

[3] = test system: RARg homodimer (NR concentration 270 nM)
Summary of the method: as §1

[4] = test system: RXRa DBDmut IVT, anti-RXR (DBD mutation: RXRa K156A/R161A, NR concentration 90 nM)
Summary of the method: as §1

[5] = test system: RXRa homodimer (NR concentration 180 nM)
Summary of the method: as §1

[6] = test system: THRa:RXRa (NR concentration 90 nM, RXRa partner concentration 90 nM)
Summary of the method: as §1

[7] = test system: THRa homodimer (NR concentration 90 nM)
Summary of the method: as §1

[8] = test system: VDR:RXRa (NR concentration 270 nM, RXRa partner concentration 90 nM)
Summary of the method: as §1

[9] = test system: VDR homodimer (NR concentration 270 nM)
Summary of the method: as §1

Row | Sequence | PBM binding z-score [1] | PBM binding z-score [2] | PBM binding z-score [3] | PBM binding z-score [4] | PBM binding z-score [5] | PBM binding z-score [6] | PBM binding z-score [7] | PBM binding z-score [8] | PBM binding z-score [9]
1 | GCTAGCAGGCCAGTTGGGTCACTCAATGACGGGC | 1.76 | 0.797 | 0.963 | -1.01 | 0.522 | 1.45 | 0.0151 | -0.00125 | -0.361
2 | CTTCCAAGGTCAATGCTAGGTCAGTGAAAGCATT | 4.79 | 7.32 | 6.93 | 3.55 | 5.39 | 4.33 | 3.09 | 4.72 | 2.95
3 | GCTTGTAGATCAAAGTTAAGAAAGACTAAGCTAA | -0.8 | -0.501 | -0.292 | -0.0516 | -0.495 | -0.445 | -1.4 | -0.483 | -0.623
4 | GCGACTGGGGCAAAGCAGGTTACCATCAGGTTGG | 0.97 | 0.227 | 0.303 | -0.245 | 0.557 | 2.72 | -0.213 | -0.194 | -0.458
5 | CCTTACGGGTCACTGACAGGGTATAGCATTTGGA | 2.82 | 5.05 | 4.61 | 1.26 | 4.55 | 2.32 | -0.0972 | 3.15 | 0.873
6 | ATCGAAAGGTCCAGGTGAGTATAGAGAAAGGGAA | 0.976 | 0.8 | 0.946 | 0.31 | 0.494 | 0.94 | 0.905 | 0.18 | 0.121
7 | ACTAGTTGGTCAGCTTAGGTCACACACAATTCGG | 3.68 | 2.59 | 3.19 | 0.83 | 1.69 | 4.33 | 3.55 | 1.82 | 0.863
8 | TCTATTAGTTGAAGGGCCACCGACGAGTCCGTTT | 0.971 | 0.277 | 0.128 | 1.69 | 0.47 | 0.074 | 0.396 | 0.591 | 1.35
9 | ACTATTTGTTGAGACGAGGGCAACCGATAGGTTG | 1.14 | 0.614 | 0.897 | 0.884 | 0.414 | 1.21 | 0.711 | 0.711 | 1.3
10 | CCGAGTAGGTCATGGGGCATTCAGGCAACGGTGA | 3.25 | 4.34 | 4.44 | 0.881 | 3.87 | 2.45 | 0.499 | 2.27 | 0.642
11 | ATTCGGAGGACAAAGGTCAGAGCTACGCCAGTGA | 4.59 | 5.89 | 5.52 | 0.937 | 5.03 | 3.41 | 0.717 | 3.4 | 1.32
12 | TAGCCTAGGGCATGCGGGCCAGTATAGTGTCGGC | 0.409 | 0.0659 | 0.455 | -1.55 | -0.233 | -0.465 | -1.1 | -0.814 | -0.907
13 | TCTGCTAGGTCAGTTGGTCACCTAACGAGCTGCC | 2.87 | 2.97 | 3.79 | 0.479 | 1.15 | 1.88 | 0.86 | 0.235 | -0.466
14 | GCTGCTAGGTCCGGTTGGTCAGCTAACGGGTACG | -0.107 | -0.731 | -0.757 | -0.46 | -0.726 | -0.903 | -0.944 | -0.965 | -0.324
15 | ACTAGTTGGTCAGCTGAGCTCACACACAATTCGG | 0.0845 | -0.0715 | 0.577 | 0.194 | -0.234 | 0.0887 | -0.346 | -0.299 | -0.289
16 | GCTAGTTGGCCAGTAAAAGGTCACACACCGGTCG | 5.19 | 5.15 | 4.08 | 0.252 | 5.46 | 3.55 | 1.33 | 3.73 | 1.49
17 | CCTTACGGGTCATGAGGTTATAGCACGACGAGCG | 3.4 | 5.79 | 4.57 | 1.85 | 6.48 | 3.62 | 0.938 | 4.92 | 1.91
18 | TCGAGTAGGTTACCAATAGGGCATTCAGCTTTCT | 0.965 | 1.78 | 0.593 | 0.262 | 0.749 | 0.215 | -0.961 | 0.152 | -0.368

Row | Sequence | PBM binding z-score [1] | PBM binding z-score [2] | PBM binding z-score [3] | PBM binding z-score [4] | PBM binding z-score [5] | PBM binding z-score [6] | PBM binding z-score [7] | PBM binding z-score [8] | PBM binding z-score [9]
19 | CAATCTAGGTCACCGGAAGGTCAAAGTCCGCATG | 5.77 | 8.45 | 7.81 | 1.98 | 7.46 | 4.59 | 3.62 | 6.01 | 4.12
20 | TCTTGTAGATCAACAGGGGGTTAAGAAAGATCGA | 1.32 | 1.91 | 0.92 | 1.89 | 1.93 | 1.86 | 0.559 | 2.13 | 0.493
21 | AATACAGGGTCACTAGGACAGAGTAGGTACGAAT | 3.32 | 5.16 | 4.79 | 2.9 | 5.5 | 3.64 | 1.72 | 3.97 | 2.97
22 | CCGAGCAGGCCAATCTGGGTCACTCAAGGCTTGA | 2.28 | 1.25 | 1.68 | 0.0945 | 1.15 | 3.72 | 0.404 | 0.157 | 0.347
23 | CCTACTGCGCCAAAAAGGTCATTGATGCCGATAA | 4.48 | 4.82 | 4.32 | 1.65 | 5.56 | 3.04 | 1.34 | 4.94 | 3.24
24 | CCGACTGGGGTAGAAAGGTTACCATACCATCCGG | 2.13 | 1.97 | 1.04 | -1.26 | 2.35 | 1 | -0.443 | 0.692 | -0.2
25 | CGTCCTAGGTCAATGCTAGGTCAGTGAAAGCATT | 4.16 | 6.16 | 5.14 | 1.83 | 2.57 | 3.94 | 1.73 | 3.02 | 0.909
26 | AGAATGAGGTTATTAAAATCAGGGAATTGCGGTC | 0.836 | 0.827 | 0.788 | 1.46 | 1.43 | 1.89 | 0.676 | 0.984 | 0.874
27 | CCTGCTAAGTCAATGGTCAGCTAAAGCAGCTCGC | 0.12 | -0.277 | -0.302 | 0.497 | -0.263 | -0.402 | -0.724 | -0.304 | -0.804
28 | CCAGACAGGTGAAAGGTAAGTCAGTCTGGTACGC | 0.843 | 1.2 | 0.478 | 0.066 | 1.68 | 0.828 | 0.0448 | 0.522 | 0.0335
29 | CACGAAAGGTCGTGCTCAGGTGAGTATACCAAAC | 2.88 | 5.37 | 4.66 | 2.24 | 5.36 | 3.96 | 1.18 | 3.51 | 1.46
30 | CCTACTGGGCCAAAAAGGTCATTGCTGCCGATAA | 4.46 | 4.63 | 4.02 | 0.7 | 4.99 | 2.99 | 0.486 | 4.46 | 2.98
31 | CCTCGGAGGACAAAAGGAGGTCAGAGCTGCCAGA | 3.07 | 3.24 | 2.75 | 0.256 | 1.82 | 2.5 | 0.878 | 1.97 | 1.23
32 | AGAATGAGGTTATACGTAGACCAGGGAAGAAAGT | 0.866 | 1.63 | 1.19 | 1.61 | 2.16 | 1.98 | 0.296 | 1.18 | 0.999
33 | TATACAGGGTCAAAGGCCAGAATACGAATGTCGA | 3.2 | 5.71 | 5.1 | 2.7 | 6.99 | 3.41 | 0.697 | 4.62 | 2.6
34 | ACTAGTAGTTGACTTAGGGCAACCGATACGACGC | 0.773 | 0.36 | 0.487 | -0.14 | 0.393 | 1.44 | -0.151 | 0.0405 | -0.0873
35 | AGAACGAGGGCATGCTGAGTTGATAGCAGAGTAG | 0.498 | 1.33 | 1.34 | 2.24 | 0.92 | 1.2 | -0.497 | 1.5 | 1.74
36 | GCCACTGGGGCAAAGCAGGTTACCATAAGGTTGG | 1.08 | 0.357 | 0.651 | -0.861 | 0.287 | 2.79 | -0.169 |  | -0.617
